Consider 60 compounds from PubChem BioAssay AID1906 (The Scripps Research Institute Molecular Screening Center, 2009).

Among all 300,000 compounds or so, about 1,500 (0.5%) were called active. For the sample, actives were picked, then their nearest neighbours and some compounds at random. Values without a mark were called inactive.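 Rule for the calls: active = inhibition above the mean of all tested compounds plus 3 SD, set per screening campaign (cut at about 17% in these data); inactive = the rest.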

The test system of this assay is cathepsin L1 (Fasciola hepatica). The assay can be described thus: Fasciola hepatica cathepsin L1 inhibitors, primary screen, counter-screen for PFM18AAP inhibitor project, biochemical, QFRET, fluorogenic peptide substrate (AID 1906).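 Note: 0% = plate median of test compound wells and 100% = 1 µM Z-Phe-Ala-diazomethylketone.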 The conditions noted are these: recombinant F. hepatica cathepsin L1, Z-Leu-Arg-MCA fluorescence; at 5.96 µM; active compounds read high. Background: A counterscreen serves to expose hits that act by an unwanted route or on another target.
Usually inhibition stands for the relative decrease from the control value, in per cent. With `CCOCCCNc1c(CC)c(C)c(C#N)c2nc3ccccc3n12`, the inhibition is 2.01%.
Turning to `Cc1ccc(-c2nnc(C)c(N3CC(C)OC(C)C3)n2)cc1` (stereo not given), the inhibition is 1.07%.
In the case of `CC(OC(=O)CNC(=O)c1cccc(F)c1)C(=O)NC1CCCCC1C` (stereo not given), the inhibition was 46.5% (active).
As for `COC(=O)Cn1cnc2scc(-c3ccc(C)c(C)c3)c2c1=O`, the inhibition was 24.9% (active).
The same measure for `O=C1CCCCC1Sc1ccc(Cl)cc1[N+](=O)[O-]` (stereo not given): -1.08%; for `Cc1cc([N+](=O)[O-])c(NC2CCCCC2)c([N+](=O)[O-])c1`: 5.19%.
Turning to `CC(C)C[C@H](NC(=O)[C@@H]1O[C@H]1C(=O)O)C(=O)NCCCCN=C(N)N`, the inhibition is 112% (active).
The same measure for `COc1ccc(CCNC(=O)Cc2ccc(C)cc2)cc1OC`: 2.87%.
With `Cc1ccc(S(=O)(=O)CC(=O)Nc2nnc(C)s2)cc1`, the inhibition was -3.43%.
`COc1cc2ccccc2cc1C(=O)N(CCN(C)C)c1nc2c(F)cccc2s1`: the inhibition was 3.44%.
The same measure for `CCN(CC)C(=O)CSc1nc2ccccc2o1`: -2.89%; for `COc1ccc(NC(=O)NCCN2CCN(c3ccc(C)cc3)CC2)c(Cl)c1`: 2.74%; for `O=C(CSc1nc2ccccc2[nH]1)N/N=C/C=C\c1ccccc1[N+](=O)[O-]`: 4.39%.
Regarding `COC(=O)c1ccc(NC(=O)C23CC4CC(C2)CC(n2cnc(Cl)n2)(C4)C3)cc1`, the inhibition is 0.89%.
Take `CCOc1cc(/C=C/c2nc3ccccc3c(=O)[nH]2)cc(Br)c1OC`: the inhibition is 4.32%.
Next, `Cc1ccc(/C=C/C(=O)Nc2ccc([N+](=O)[O-])c(NC(=O)/C=C/c3ccc(C)o3)c2)o1`: 7.56%; `CC1CCN(S(=O)(=O)c2ccc3ncn(CC(=O)N(C)C4CCCCC4)c(=O)c3c2)CC1`: 1.81%.
As to `CCOC(=O)/C(=N\Nc1ccccc1Cl)N(C)C1CCS(=O)(=O)C1` (stereo not given), the inhibition is -2.25%.
With `CC(C)CN(CC(C)C)CC(O)CN(c1ccccc1)S(=O)(=O)c1ccccc1[N+](=O)[O-]` (stereo not given), the inhibition is 4.97%.
For `Cc1cccc(-n2c(C)cc(/C=N\NC(=O)c3cccs3)c2C)c1`, the inhibition was -1.99%.
For `O=C(O)c1ccc2c(c1)C(=O)N(NC(=O)c1ccc(O)cc1)C2=O`, the inhibition was -4.02%.
For the compound `Cc1ccc(-n2c(C)cc(/C=N\NC(=O)CC(=O)NC(C)C)c2C)cc1`, the inhibition is -0.88%.
For the compound `COc1ccc(C(C(=O)NC2CCCCC2)N(C(=O)CCl)c2ccccc2Cl)cc1` (stereo not given), the inhibition is 25.3% (active).
The same measure for `CCN(CC)CCNS(=O)(=O)c1ccc(/C=C/C(=O)O)cc1`: 8.82%.
With `Cc1ccccc1OCc1nnc(SCC(=O)N2c3ccccc3Sc3ccc(Cl)cc32)o1`, the inhibition was 1.54%.
The same measure for `Cc1cc(C(F)F)nn1CC(=O)NC1CCCCCC1`: -2.79%; for `COC(=O)c1scc(S(=O)(=O)C(C)(C)C)c1-n1cccc1`: -3.59%.
`Cc1ccc(NC(=O)Nc2cccnc2)cc1`: the inhibition is -1.42%.
Turning to `CCc1ccccc1NC(=O)CSc1nnc(CCNC(=O)OC(C)(C)C)o1`, the inhibition is -11.2%.
Regarding `CC(Oc1ccc(F)cc1)C(=O)Nc1ccccc1C(=O)NC1CC1` (stereo not given), the inhibition is -1.06%.
The same measure for `Cc1ccc(N(C(=O)c2snc(C(N)=O)c2N)C(C(=O)NCC2CCCO2)c2c[nH]c3ccccc23)cc1` (stereo not given): -0.55%.
Consider `COc1ccc(NC(=O)CN2C(=O)COc3ccc(S(=O)(=O)N4CCOCC4)cc32)cc1`, for which the inhibition was -1.53%.
Regarding `O=c1c2ccccc2cnn1Cc1n[nH]c(=S)n1-c1ccccc1F`, the inhibition was -4.23%.
`COc1ccc(CCNC(=O)C(=O)NCC2CCCN2S(=O)(=O)c2cccs2)cc1OC` (stereo not given): the inhibition is -2.2%.
Consider `C/C(CCC(=O)OC[C@H]1O[C@H](C#Cc2ccccc2)C=C[C@@H]1Oc1ccc(C)cc1)=N\OC[C@@H](O)[C@H]1O[C@@H]2OC(C)(C)O[C@@H]2[C@H]1O`, for which the inhibition is -0.48%.
The same measure for `Cc1ccccc1OCC(=O)Nc1nnc(S(=O)(=O)N2CCCC2)s1`: 3.28%; for `C=CCSc1nsc(NC(=O)Nc2cccc(C(C)=O)c2)n1`: 3.26%.
On to `Nc1c(Cl)cc(-c2csc(N3CCCC3c3nc4cc(Cl)c(Cl)cc4n3CCOCCO)n2)cc1Cl` (stereo not given), for which the inhibition is 1.62%.
Next, `CCC(NC(=O)c1ccccc1NC(=O)c1ccccc1)C(=O)NNC(=O)CSc1nc2ccccc2o1` (stereo not given): 31.7% (active); `Cc1ccc2oc(=O)c3cnn(CC(=O)N4CCCCCC4)c3c2c1`: -4.76%.
As for `CCOc1cc(NS(=O)(=O)c2ccc(OC)cc2)c(OCC)cc1NC(C)=O`, the inhibition is -2.89%.
In the case of `COC(=O)N(NC(=O)C(O)(C(C)C)C(C)C)c1ccccc1`, the inhibition is -0.72%.
Next, `CCN(Cc1ccccc1)C(=O)Cc1ccc(OC)c(S(=O)(=O)N2CCOCC2)c1`: -0.92%; `COC(C[C@@H]1O[C@@H]1C(=O)[C@H](C)OCc1ccccc1)OC`: 28.4% (active); `COn1c(=O)c(=O)n(OC)c2ccccc21`: 2.56%.
With `CCC1Oc2ccccc2N(CC(=O)NCCCN2CCN(CC)CC2)C1=O` (stereo not given), the inhibition was 1.49%.
In the case of `CC(=O)Nc1ccc(S(=O)(=O)N(C)CC(=O)NCCC2=CCCCC2)cc1`, the inhibition is -4.22%.
Consider `N#C/C(=C\c1ccccc1)c1n[nH]c(Cn2cncn2)n1`, for which the inhibition was 3.03%.
`COc1ccc(OC)c(NC(=O)c2cccc(S(=O)(=O)N3CCN(C(C)=O)CC3)c2)c1`: the inhibition is -1.16%.
As to `CCOC(=O)C1=C(c2ccc(OC)cc2)C(=O)c2ccccc2C1=O`, the inhibition is 28.8% (active).
Turning to `COc1cc(OC)nc(NC(=O)CCl)n1`, the inhibition was 19.4% (active).
Turning to `Cc1cc(NC(=O)CCC(=O)N(Cc2ccccc2)C(C(=O)NC2CCCC2)c2ccc(C)o2)no1` (stereo not given), the inhibition is 29.5% (active).
Take `COc1ccccc1C(=O)COC(=O)CSCC(=O)Nc1cc(C)on1`: the inhibition is -19.3%.
Regarding `CC(C)Cc1nnc(NC(=O)CCC(=O)Nc2ccc3cn[nH]c3c2)s1`, the inhibition was -6.53%.
For `COc1ccc(CCNS(=O)(=O)c2cn(C)nc2C)cc1`, the inhibition is -5.7%.
Next, `CCCOC(=O)Cc1c(O)c2ccccc2[nH]c1=O`: 46.3% (active).
Take `O=C(NCc1ccco1)c1nc(-c2ccccc2)n(-c2ccccc2)n1`: the inhibition was -1.81%.
In the case of `O=C(COc1ccc(S(=O)(=O)N2CCCCC2)cc1)NCc1ccccn1`, the inhibition is -1.94%.
Next, `Cc1ncn(C23CC4CC(CC(O)(C4)C2)C3)n1`: 23.6% (active); `CC1=NNC(=O)C1CC(=O)N/N=C/c1ccncc1` (stereo not given): 2.89%.
